This passage reports Potency results from PubChem BioAssay (Tox21).

Results filed as inconclusive are left out. Entries that show only a call come without a potency. Calls of active or inactive are those of the source. The call rests on the fitted dose curve; in most records, active means well fitted cell-killing curve with a large enough effect in the repeat runs; inconclusive means weak or mixed curves, or effect the other way; inactive means flat fitted curve, though single readings scatter.

The test can be described thus: qHTS assay to identify small molecule that activate the aryl hydrocarbon receptor (AhR) signaling pathway - cell viability counter screen (AID 743086).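 Further: HepG2 liver cells carrying the AhR DRE luciferase reporter; nearly all actives have a fitted effect of over 45% in size.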 Conditions: HepG2-AhR-luc viability, CellTiter-Fluor, 24 h; series mostly up to 70.3 µM. The procedure, abridged:
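HepG2-AhR-luc (HG2L7.5c1) cells, 4000/well, were preincubated 5 h at 37C, exposed to compound in qHTS format for 24 hr at 37C, then given CellTiter-Fluor for 30 min; viability was read as fluorescence in the reporter wells.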
Consider `C=C[C@@H](C)CCC=C(C)C`, for which the Potency entry was “inactive”. Take `CCC(=O)c1ccc(O)cc1`: the Potency result was “inactive”. Take `CN[C@@H]1[C@@H](O)[C@@H](O[C@@H]2[C@H](O)[C@H](O[C@H]3OC(CN)=CC[C@H]3N)[C@@H](N)C[C@H]2N)OCC1(C)O` (some centres not stated): the Potency entry was “inactive”. `CCc1nccnc1C`: the Potency result is “inactive”. The value for `CCCCOC(=O)C(=O)OCCCC` was “inactive”; that for `CC(C)COC(=O)CCCCC(=O)OCC(C)C` was “inactive”; that for `Cc1cc(O)c2c(c1)C(=O)c1cccc(O)c1C2=O` was “inactive”. The value for `O=CN1CCOCC1` was “inactive”. With `OCCCCCCCl` the entry was “inactive”. Turning to `C[C@H](CCC(=O)NCC(=O)O)[C@H]1CC[C@H]2[C@@H]3[C@H](O)C[C@@H]4C[C@H](O)CC[C@]4(C)[C@H]3C[C@H](O)[C@]12C`, the Potency entry is “inactive”. With `O=C1NC2NC(=O)NC2N1` (configuration not stated) the entry was “inactive”; with `CCOC(=O)CCc1ccccc1`, “inactive”. `Cc1ccccc1OCC1CO1` (configuration not stated): the Potency result is “inactive”. The value for `O=c1[nH]c(=O)c2[nH]c(=O)[nH]c2[nH]1` was “inactive”; that for `Cc1cccc(Nc2ccncc2S(=O)(=O)NC(=O)NC(C)C)c1` was “inactive”.

In the case of `CC1=CC[C@H](CC=O)C1(C)C`, the Potency entry was “inactive”. With `OC(CCN1CCCCC1)(c1ccccc1)c1ccccc1` the entry was “inactive”. The value for `NS(=O)(=O)c1cc2c(cc1Cl)NC(CC1CCCC1)NS2(=O)=O` (configuration not stated) was “inactive”; that for `COc1cccc2sc(N)nc12` was “inactive”.

Take `CN(C)CCCNCCC#N`: the Potency entry was “inactive”. Take `CCC(O)C(C)(C)C` (configuration not stated): the Potency result is “inactive”.

Take `C=CCOC(=O)c1ccc(C(=O)OCC=C)c(C(=O)OCC=C)c1`: the Potency entry was “inactive”. The value for `C=C(C)[C@@H]1CC[C@@H](C)C[C@@H]1O` was “inactive”; that for `Nc1ccc(/C=C/c2ccc(N)cc2S(=O)(=O)O)c(S(=O)(=O)O)c1` was “inactive”; that for `CC(Cl)COP(=O)(OCC(C)Cl)OCC(C)Cl` (configuration not stated) was “inactive”. In the case of `CCNC(=O)NCCCOc1cccc(CN2CCCCC2)c1`, the Potency entry was “inactive”. For `Cc1ncc([N+](=O)[O-])n1CC(O)CCl` (configuration not stated), the Potency entry is “inactive”.

Turning to `COCCOCCOCCOC`, the Potency result is “inactive”.

Turning to `CCCCC/C=C/CC(=O)OC`, the Potency entry was “inactive”. With `O=C(c1ccc2c(c1)C(=O)OC2=O)c1ccc2c(c1)C(=O)OC2=O`, the Potency result is “inactive”. On to `NC(=O)NC(=O)Cc1ccccc1`, for which the Potency entry was “inactive”. Take `CCOC(=O)CC(CC(=O)OCC)(OC(C)=O)C(=O)OCC`: the Potency result is “inactive”. The value for `CCC1COC(=O)O1` (configuration not stated) was “inactive”. On to `COCC(=O)Nc1c(I)c(C(=O)NCC(O)CO)c(I)c(C(=O)N(C)CC(O)CO)c1I` (configuration not stated), for which the Potency result was “inactive”. With `CCS(=O)(=O)CCn1c([N+](=O)[O-])cnc1C` the entry was “inactive”; with `NC(=O)NNC(N)=O`, “inactive”. The value for `Cc1ccccc1C` was “inactive”.
